A selection: hits, their analogues and other compounds. The true share with any hit is near 3.3%.
Sm TGR inh: inhibitors of Schistosoma mansoni thioredoxin glutathione reductase. Potency, µM (top dose mostly 114 µM), actives largely listed as inhibitors. hit rate 3% among 360,000. Q962Y6. purified TGR, DTNB reduction, TNB absorbance 405 nm. AID 485364; further: nearly all actives have a fitted effect of over 60% in size
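TGR 20 nM + NADPH 100 uM (dispensed conc.), cpd preinc 15 min RT; start with NADPH (500 uM addition) then DTNB (15 mM addition). Kinetic TNB absorbance, 405 nm filter. Four-parameter Hill fit across titration.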
FBPA Giardia inh: blocks Giardia fructose-bisphosphate aldolase activity; A8B2U2; purified Giardia FBPA; Potency, µM (series often up to 59.6 µM), hits mostly inhibitors; hit rate 0.71% among 290,000; AID 2451; further: nearly all actives have a fitted effect of over 55% in size
Target sequence (A8B2U2 whole entry, looked up): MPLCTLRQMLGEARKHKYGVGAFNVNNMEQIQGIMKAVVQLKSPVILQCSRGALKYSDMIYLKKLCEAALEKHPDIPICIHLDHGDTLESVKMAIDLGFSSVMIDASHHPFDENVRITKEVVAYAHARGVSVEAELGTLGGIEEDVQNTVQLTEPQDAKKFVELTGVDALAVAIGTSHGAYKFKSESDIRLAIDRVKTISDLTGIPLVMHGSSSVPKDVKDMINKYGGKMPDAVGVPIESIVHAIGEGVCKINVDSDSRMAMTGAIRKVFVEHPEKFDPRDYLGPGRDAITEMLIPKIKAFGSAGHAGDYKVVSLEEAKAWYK
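40 nM FBPA preincubated 10 min at RT with compound (up to 57.5 uM final), then substrate plus GAPDH/TPI/NAD/arsenate coupling and diaphorase/resazurin added. Fluorescence read after 20 min at RT, 525/598 nm.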
RE007 growth inh: less growth of the S. pombe RE007 Vpr strain | S. pombe RE007 Vpr strain, BacTiter-Glo ATP luminescence, 24 h | Potency, µM (series often up to 92.2 µM), actives largely listed as inhibitors | hit rate 0.21% among 360,000; active means well fitted falling curve with a large enough effect; inconclusive means small, poorly fitted or top-dose-only effect; inactive means no such curve, though single readings can be large or run the other way; further: nearly all actives have a fitted effect of over 50% in size
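Fission yeast strain RE007, carrying one chromosomally integrated HIV-1 vpr copy, was seeded at OD 0.01 in PMG+AL medium with 23 nL pinned compound. After 24 h at 30 °C and 99% humidity, viability was read by BacTiter-Glo luminescence.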
TbPYK inhibitor: blocks Trypanosoma brucei pyruvate kinase; Q57TT1; TbPYK enzyme, Kinase-Glo Plus ATP luminescence, 45 min; Potency, µM (series often up to 76.8 µM), most hits filed as inhibitors; hit rate 0.12% among 410,000; AID 624173; further: nearly all actives have a fitted effect of over 50% in size
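Luminescent Kinase-Glo Plus end-point after 45 min room-temperature reaction of T. brucei pyruvate kinase started with 130 uM ADP (final). Buffer TEA 50 mM pH 7.2 with KCl, MgCl2, BSA, Tween-20; titration-based qHTS with fitted concentration-effect curves.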
LmPK inhibitor: LmPK (Leishmania mexicana) enzyme inhibition; Q27686; purified LmPK, Kinase-Glo ATP luminescence, 1 h; Potency, µM (doses to about 57.5 µM), most hits filed as inhibitors; hit rate 0.37% among 290,000; AID 1721
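Kinase-Glo luminescence read after 1 h RT reaction of 0.1 nM LmPK with 0.5 mM PEP and 0.1 mM ADP. Activity scaled between uninhibited and enzyme-free controls.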
A number is an active result; - = inactive; ? = inconclusive; . = not tested or not shown; [ ] = another dose, or the depositor's remark. Unless noted, the call rests on the fitted dose curve; in most records, active means well fitted curve in the direction sought with a large enough effect; inconclusive means small, poorly fitted or top-dose-only effect, or another doubt; inactive means no such curve, though single readings can be large; an effect the other way counts as inactive or inconclusive.

SMILES	Sm TGR inh	FBPA Giardia inh	RE007 growth inh	TbPYK inhibitor	LmPK inhibitor
COc1ccccc1-c1noc(CCCC(=O)NCc2ccco2)n1	-	.	.	-	.
COc1ccc(Nc2ccc(C(N)=O)cc2[N+](=O)[O-])cc1	-	-	-	-	-
CN(C)c1ccc(Nc2nc(N)c3ccccc3n2)cc1	?	?	25µM	?	?
O=C(COC(=O)c1cc(Cl)ccc1[N+](=O)[O-])Nc1cccc2ccccc12	-	-	-	-	-
CC(=O)c1c(C)nc(-c2ccc(Cl)cc2)nc1N=CN(C)C	-	?	-	-	-
O=C1C2C3C=CC(CO)(O3)C2C(=O)N1c1ccccc1-c1ccccc1 (stereo unspecified)	0.32µM	-	13µM	?	18µM
COC(=O)c1ccc(CSc2nc3ccccc3c(=O)n2C)o1	45µM	-	-	-	-
Cc1ccc(S(=O)(=O)NCCOC(=O)Nc2sc(=S)n(C)c2C)cc1	11µM	-	-	-	-
OC(CN1CCOCC1)CN1CCOCC1	-	-	-	-	-
COc1ccc(C(O)c2ncc(-c3ccccc3)[nH]2)cc1 (stereo unspecified)	.	.	?	-	.
COc1ccc(-c2ccc3c(N)c(C(=O)NCc4ccc(Cl)cc4)sc3n2)cc1	-	.	.	-	.
CCC(=O)OC1(C)C(=O)C2=COC(c3ccc(OC)cc3)=CC2=C(Br)C1=O (stereo unspecified)	11µM	-	?	-	-
CCC(=O)N1CCC2(CC1)Oc1ccc(Cl)cc1C(=O)C21CC(c2cccnc2)=NO1 (stereo unspecified)	-	-	-	-	-
O=C(CCc1nc(-c2ccccc2)no1)NCc1ccco1	44.7µM	-	-	-	-
CCCS(=O)(=O)c1c(S(=O)(=O)CCC)c2c(N)cccn2c1C(=O)c1ccccc1	50µM	?	-	-	-
O=C(NCCc1c[nH]c2ccccc12)/C(=C\c1cccnc1)NC(=O)c1ccco1	-	-	-	-	-
O=C(CN1C(=O)COc2ccccc21)N1CCOCC1	-	.	-	-	-
COc1ccc(C(=O)O/N=C(/C)c2cccs2)cc1	-	-	40µM	25µM	3.5µM
O=C1CC(SCc2nc3ccccc3[nH]2)C(=O)N1c1ccc(F)cc1 (stereo unspecified)	45µM	-	?	-	-
C=CCOc1c(Br)cc(C2C3=C(CCCC3=O)N(C)C3=C2C(=O)CCC3)cc1OCC	-	?	-	-	-
COCCN1CCc2[nH]c(=S)[nH]c(=O)c2C1	-	?	-	-	-
O=C1C2C3C=CC(CNS(=O)(=O)c4ccccc4)(O3)C2C(=O)N1c1ccc(Cl)cc1 (stereo unspecified)	4µM	-	3.2µM	-	-
N#CC1=C(N)N(c2ccc(Br)cc2)C2=C(C(=O)CCC2)C1c1cccnc1 (stereo unspecified)	39.8µM	?	-	-	-
O=C(CSc1nc2ccccc2nc1Cc1ccccc1F)Nc1cccc(C(F)(F)F)c1	79µM	.	.	-	.
COC(=O)c1ccc(NC(C(=O)OC)C(C)C)c([N+](=O)[O-])c1 (stereo unspecified)	-	-	-	-	-
SMILES	Sm TGR inh	FBPA Giardia inh	RE007 growth inh	TbPYK inhibitor	LmPK inhibitor
COc1ccc(C2NC(=O)NC(O)(C(F)(F)F)C2C(=O)c2ccccc2)cc1OC (stereo unspecified)	35.5µM	-	-	-	-
Cc1cccn2cc(CNS(=O)(=O)c3cccc(F)c3)nc12	-	-	-	-	-
COc1ccc(/C=C/C(=O)c2ccc([N+](=O)[O-])o2)cc1	?	.	-	-	.
CCOC(=O)c1ccc(NC(=O)c2c(NC(=O)CCC(=O)O)sc3c2CCCCC3)cc1	-	?	-	-	-
COc1cccc2sc(Nc3nnc(-c4cccs4)o3)nc12	-	?	-	-	-
Cc1ccccc1/C=C/C(=O)c1ccc([N+](=O)[O-])o1	2µM	.	8.9µM	-	.
COc1ccccc1CN1CCN(Cc2ccc(Cl)cc2)CC1	-	?	-	-	-
Cc1ccc(C2=Nc3ccccc3NC(C)(c3ccc(C)o3)C2)o1 (stereo unspecified)	35µM	-	-	-	-
CC(=O)Nc1ccc(-c2cc(N)n(-c3ccccc3)n2)cc1	-	-	-	-	16µM
O=C1CC(SCCc2nc3ccccc3[nH]2)C(=O)N1c1ccc(F)c(Cl)c1 (stereo unspecified)	.	.	28µM	-	.
CC(=O)[C@@H]1[C@H]2[C@H](C(=O)[C@H]3OC[C@@H]2O3)[C@H]2C=Cc3ccccc3N21	.	22µM	.	.	.
CC1=C/C(=N\N=C2\NC(=O)C(CC(=O)Nc3ccccc3)S2)CC(C)(C)C1 (stereo unspecified)	.	-	-	-	-
Cc1nc(-c2ccc(S(=O)(=O)N3CCN(c4cccc(C(F)(F)F)c4)CC3)cc2)co1	-	.	.	-	.
O=C1CN=C(Nc2ccccc2Cl)N1c1ccccc1	-	.	-	-	-
O=C(C=Cc1ccc2c(c1)OCO2)C=Cc1ccc2c(c1)OCO2	.	.	-	-	.
C/C(=N\OC(=O)c1c(-c2c(F)cccc2Cl)noc1C)c1nccs1	-	-	-	-	-
O=C(CCS(=O)(=O)c1nc(-c2cccs2)cc(C(F)(F)F)n1)Nc1ccc(Br)cc1	?	.	.	-	.
Cn1c(C(=O)N2CCOCC2)cc2c(=O)n3ccccc3nc21	-	.	-	-	-
COc1ccccc1-c1n[nH]c(=S)n1Cc1ccco1	39.8µM	-	.	.	-
COc1ccc(-c2cc(CNC(=O)CCl)on2)cc1	35µM	-	-	-	-
Cc1cc(C)nc(SC2CC(=O)N(c3ccc(C)c(C)c3)C2=O)n1 (stereo unspecified)	-	-	-	-	-
Cc1ccc(CNC(=O)CSc2nc3ccsc3c(=O)n2Cc2ccccc2F)cc1	-	.	.	-	.
CCC1(CC)NC(=O)N(CC(=O)NC(=O)NCc2ccccc2)C1=O	22µM	-	-	-	-
CC(C)n1c(SCC(=O)NCc2ccco2)nnc1C1CC1	18µM	-	-	-	-
CC(=O)Nc1nc2ccccc2n1CCN(C)C	-	-	-	-	-
CSc1ccc(CN2CCC(N3CC(C)OC(C)C3)CC2)cc1 (stereo unspecified)	-	?	-	-	-

High-throughput results as filed in PubChem.
